KB-3-1 tox: qHTS assay for MDR1-selective chemotherapeutics: Primary screen using the parental adenocarcinoma cell KB-3-1; KB-3-1 viability, CellTiter-Glo ATP luminescence, 72 h; Potency, µM (top dose mostly 46.1 µM), actives largely listed as cytotoxic; actives 1.4% (n = 400,000); also: % is scaled to controls: 0 for no effect and ±100 for the full control effect; nearly all actives have a fitted effect of over 60% in size
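Parental KB-3-1 viability, qHTS format: 72 h compound exposure, 37 °C; CellTiter-Glo; media-only wells and DMSO plates as controls; concentration-effect fits on corrected data.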
SW480 rerep: A quantitative high throughput screen for small molecules that induce DNA re-replication in SW480 colon adenocarcinoma cells. Potency, µM (top dose mostly 46.1 µM), inactives show at the top dose re-replication activation, most hits filed as activators. actives 1.8% (n = 340,000). SW480 DNA re-replication, Hoechst DNA content imaging, 48 h; also: % of control where 0% means no effect; nearly all actives have a fitted effect of over 55% in size
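Image-based DNA-content assay: after two days of treatment, nuclei were labelled with the DNA dye Hoechst and imaged, and hits were compounds raising the count of nuclei showing high fluorescence intensity.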
ALOX12 inh: Primary qHTS assay for inhibitors of human arachidonate 12S-lipoxygenase (ALOX12): Round 2; purified 12hLO, xylenol orange hydroperoxide absorbance; Potency, µM (highest dose often 108 µM), for the others: at the top dose activity change, negative = inhibition, actives largely listed as inhibitors; actives 1.1% (n = 580,000); AID 1671190, 2021; also: % is scaled to controls: 0 for no effect and ±100 for the full control effect
Target sequence (P18054 whole entry, looked up): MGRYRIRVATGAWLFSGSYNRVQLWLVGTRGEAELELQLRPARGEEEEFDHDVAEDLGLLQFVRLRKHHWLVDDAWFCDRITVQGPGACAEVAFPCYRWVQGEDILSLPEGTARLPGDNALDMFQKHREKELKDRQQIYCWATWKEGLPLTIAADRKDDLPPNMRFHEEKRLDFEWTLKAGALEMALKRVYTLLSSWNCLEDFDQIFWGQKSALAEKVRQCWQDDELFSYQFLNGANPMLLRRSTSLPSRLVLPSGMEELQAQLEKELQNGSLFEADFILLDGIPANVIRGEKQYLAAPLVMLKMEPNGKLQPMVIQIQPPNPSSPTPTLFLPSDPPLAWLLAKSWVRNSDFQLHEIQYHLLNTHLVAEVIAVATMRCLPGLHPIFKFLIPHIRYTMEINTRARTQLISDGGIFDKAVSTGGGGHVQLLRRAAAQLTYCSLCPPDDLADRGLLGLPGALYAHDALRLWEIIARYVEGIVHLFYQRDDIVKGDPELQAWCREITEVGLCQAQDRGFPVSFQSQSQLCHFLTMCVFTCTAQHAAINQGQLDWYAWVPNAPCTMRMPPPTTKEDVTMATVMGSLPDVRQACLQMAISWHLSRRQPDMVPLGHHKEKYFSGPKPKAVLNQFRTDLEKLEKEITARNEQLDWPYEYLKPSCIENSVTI
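Purified human 12hLO (150 nM final) in 25 mM Hepes, 0.01% Triton X-100, pH 7.0 was preincubated 15 min at room temperature with compound. Then 40 uM arachidonic acid was added, 30 min. Hydroperoxide was read by Fe-XO absorbance ratio 573/405 nm.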
KB-V1 MDR tox: qHTS assay for MDR1-selective chemotherapeutics: Primary screen using the drug-selected MDR subline cells KB-V1. KB-V1 MDR cells viability, CellTiter-Glo, 72 h. Potency, µM (highest dose often 46.1 µM), actives largely listed as cytotoxic. actives 3.4% (n = 400,000); also: % is scaled to controls: 0 for no effect and ±100 for the full control effect; nearly all actives have a fitted effect of over 60% in size
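qHTS viability screen in drug-selected KB-V1 MDR cells: 72 h compound treatment at 37 degrees C, ATP luminescence end point.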
PINK1 modulator: A Quantitative High throughput Screen to Identify Chemical Modulators of PINK1 Expression. PINK1 immunofluorescence, high-content cytometry, 24 h. Potency, µM (highest dose often 76.6 µM), for inactives: at the top dose activation (PINK1 increase), actives largely listed as activators. actives 0.2% (n = 410,000). AID 624263, 2012; active = well fitted activation curve with a large enough effect; inconclusive = small, poorly fitted or top-dose-only effect; cell line not stated here; also: % of control where 0% means no effect; nearly all actives have a fitted effect of over 65% in size
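Cells are seeded, rested 12 hours, then given compound at five concentrations or DMSO for 24 hours. After fixation, blocking and antibody staining, PINK1 amount and mitochondrial localization are scored; CCCP serves as control.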
MCF10A rereplic: A quantitative high throughput screen for small molecules that induce DNA re-replication in MCF 10a normal breast cells; actives 2.9% (n = 350,000); Potency, µM (doses to about 46.1 µM), without a hit: at the top dose activity, positive = re-replication, hits mostly activators; MCF 10A DNA re-replication, Hoechst nuclear intensity, 48 h; also: % of control where 0% means no effect; nearly all actives have a fitted effect of over 50% in size
Active calls of the source: *; ! = not confirmed by another sample; [ ] = another dose, or the depositor's remark. Shown are actives, neighbours in structure and some others; about 5.8% of the full set was active somewhere. Unless noted, calls follow the shape of the dose curve; as a rule, active = well fitted curve in the direction sought with a large enough effect; inconclusive = small, poorly fitted or top-dose-only effect, or another doubt; inactive = no such curve, though single readings can be large; an effect the other way counts as inactive or inconclusive. Potency is read from the fitted curve at half-maximal effect.

Screening Cc1ccccc1CSCC(=O)NC1CCCC1 returned KB-3-1 tox inactive, SW480 rerep -7.0%, KB-V1 MDR tox inactive, PINK1 modulator -0.6% and MCF10A rereplic -0.7%.
For COc1ccc(-c2nc(N=Nc3ccc(O)cc3)n[nH]2)cc1 the results were KB-3-1 tox inactive, SW480 rerep -4.2%, ALOX12 inh inconclusive, KB-V1 MDR tox inactive, PINK1 modulator 1.2% and MCF10A rereplic -3.6%.
For O=C1N=C(N2CCC(Cc3ccccc3)CC2)S/C1=C/c1cn[nH]c1-c1ccccc1 the results were KB-3-1 tox inactive, SW480 rerep -0.2%, ALOX12 inh 0.0%, KB-V1 MDR tox 23.1µM*, PINK1 modulator -4.3%[38.3 µM] and MCF10A rereplic inconclusive.
Screening N#Cc1ccccc1COC(=O)C1(c2ccccc2)CC1 returned ALOX12 inh 0.9%.
`COc1cccc(NC(=O)COc2ccccc2)c1` gave KB-3-1 tox inactive, SW480 rerep 20.3%, ALOX12 inh 4.6%, KB-V1 MDR tox inactive, PINK1 modulator 0.3% and MCF10A rereplic 23.1µM*.
CC(=O)Nc1ccc(N=Cc2c(O)c(C(=O)Nc3ccccc3)cc3ccccc23)cc1 was read as KB-3-1 tox inactive, SW480 rerep -5.0%, ALOX12 inh -24.2%, KB-V1 MDR tox inconclusive, PINK1 modulator inconclusive and MCF10A rereplic 3.66µM*.
`Cc1cc(C(=O)COc2ccc3ccc(=O)oc3c2)c(C)n1CC(F)(F)F` gave ALOX12 inh -3.0%.
Screening CCOc1ccccc1CNS(=O)(=O)c1ccc2c(c1)oc(=O)n2C returned KB-3-1 tox inconclusive, SW480 rerep -5.2%, ALOX12 inh 3.98µM*, KB-V1 MDR tox inactive, PINK1 modulator -0.1% and MCF10A rereplic 3.1%.
`COc1ccc(CC2(CO)CCN(S(=O)(=O)c3c(C)nn(C)c3Cl)CC2)cc1` gave KB-3-1 tox inactive, SW480 rerep -32.3%, ALOX12 inh 1.5%, KB-V1 MDR tox inactive, PINK1 modulator 0.7% and MCF10A rereplic 3.0%.
Screening COc1cccc(CNC(=O)Nc2cccc(-c3nnc(Cc4ccc5c(c4)OCO5)o3)c2)c1 returned ALOX12 inh -9.6%.
CCN1CCN(Cc2ccc(NC(=O)c3cc(NC(=O)c4cncc(-c5cccs5)c4)cc(OC)c3)cc2C(F)(F)F)CC1 was read as KB-3-1 tox inconclusive, SW480 rerep inconclusive, ALOX12 inh inconclusive, KB-V1 MDR tox 18.4µM*!, PINK1 modulator -1.2% and MCF10A rereplic 23.1µM*.
`CCN(CC)C(=O)[C@H]1C[C@H](CC(=O)NCCCN(C)C)C(=O)N2CCc3c([nH]c4ccc(Cl)cc34)[C@]12C` gave KB-3-1 tox inactive, SW480 rerep 7.5%, ALOX12 inh -5.9%, KB-V1 MDR tox inactive, PINK1 modulator 5.4% and MCF10A rereplic inconclusive.
For CCc1cc2c(N3CCCCC3)ncnc2s1 the results were KB-3-1 tox inactive, SW480 rerep -1.3%, ALOX12 inh 28.2µM*, KB-V1 MDR tox inactive, PINK1 modulator -2.3% and MCF10A rereplic inconclusive.
For CC(C)=CCC/C(C)=C/CC/C(C)=C/CC[C@]1(C)CCc2c(C)c(O)c(C)c(C)c2O1 the results were ALOX12 inh -4.2%[12.5 µM].
O=C(CN1CCc2ccccc2C1)NC1CCCC1 was read as KB-3-1 tox inactive, SW480 rerep 18.4µM*, ALOX12 inh 3.7%, KB-V1 MDR tox inactive, PINK1 modulator 1.8% and MCF10A rereplic 7.7%.
For CCC(C)NCc1ccc(C)cc1 (stereo unspecified) the results were ALOX12 inh 9.6%.
Fc1ccc(Nc2nc(NC3CCCCCC3)nc3c2cnn3-c2ccccc2)cc1 was read as ALOX12 inh -22.9%.
Screening O=c1c2ccccc2[nH]c2ccc(O)cc12 returned KB-3-1 tox inactive, SW480 rerep 23.1µM*, ALOX12 inh inconclusive, KB-V1 MDR tox inactive, PINK1 modulator 0.2% and MCF10A rereplic -11.6%.
For COc1cc(NC(=O)c2nc3ccccc3nc2OC)cc(OC)c1OC the results were ALOX12 inh -6.9%.
`CN(C)S(=O)(=O)c1cccc(NC(=S)N/N=C/C(c2ccccc2)c2ccccc2)c1` gave KB-3-1 tox inactive, SW480 rerep 0.2%, ALOX12 inh inconclusive, KB-V1 MDR tox 20.6µM*, PINK1 modulator 2.2% and MCF10A rereplic 6.2%.
CC(C)C(CCNC1CCN(C)CC1)c1ccc(Cl)cc1 (stereo unspecified) was read as KB-3-1 tox inconclusive, SW480 rerep 14.1%, ALOX12 inh inconclusive, KB-V1 MDR tox inconclusive, PINK1 modulator -1.0% and MCF10A rereplic inconclusive.
`CCn1c(SCC(=O)Nc2nccs2)nnc1-c1ccccc1` gave KB-3-1 tox inactive, SW480 rerep -2.6%, ALOX12 inh inconclusive, KB-V1 MDR tox inconclusive, PINK1 modulator -0.6%[38.3 µM] and MCF10A rereplic 15.8%.
Screening COc1ccccc1-c1cc2nc(-c3ccccc3)cc(N3CCN(C(=O)c4ccoc4)CC3)n2n1 returned KB-3-1 tox inconclusive, ALOX12 inh inconclusive, KB-V1 MDR tox 9.2µM* and PINK1 modulator -0.9%.
Screening CCOC(=O)COc1ccc2nsnc2c1Cl returned KB-3-1 tox inactive, SW480 rerep 10.6%, ALOX12 inh 0.0%, KB-V1 MDR tox inactive, PINK1 modulator 0.5% and MCF10A rereplic 17.6%.
Screening CCCCCCC[n+]1ccc(/C=C/c2c[nH]c3ccccc23)cc1 returned KB-3-1 tox 0.411µM* and KB-V1 MDR tox inactive.
`COc1ccc(N2CCN(C3CCCN(C/C=C/c4ccccc4OC)C3)CC2)cc1` (stereo unspecified) gave ALOX12 inh 30.6%.
For CCC/C(C)=N/NC(=O)c1ccccc1O the results were KB-3-1 tox inactive, SW480 rerep 16.4%, ALOX12 inh -21.2%, KB-V1 MDR tox inactive, PINK1 modulator 2.6% and MCF10A rereplic 3.7%.
CC1=C(C(=O)OC(C)C)C(c2ccc(C)cc2)CC(=O)N1Cc1cccc(C#N)c1 (stereo unspecified) was read as ALOX12 inh 3.8%.
